Assay results taken from PubChem BioAssay (NCI).
About 83,000 compounds went through this panel and 20% of them were active in at least one assay; those are over-represented in the sample as a whole.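 A percent growth of 40 corresponds to 60% growth inhibition; 0 means no net growth; -100 means all cells died. Active threshold: below 10.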 Calls of active or inactive are those of the source.

Experiments:
Assay in all cases: NCI-60 one-dose screen, 48 h (100 = growth as untreated, 0 = no growth, -100 = all killed)
Conditions in all cases: 10 µM
[1] = test system: NCI-H23 lung
[2] = test system: NCI-H226 lung
[3] = test system: HOP-62 NSCLC
[4] = test system: NCI-H460 lung
[5] = test system: NCI-H522 lung
[6] = test system: A549/ATCC NSCLC
[7] = test system: 786-0 renal
[8] = test system: COLO 205 colon
[9] = test system: DU-145 prostate
[10] = test system: K-562 leukemia
[11] = test system: MALME-3M melanoma
[12] = test system: MDA-MB-231 breast
[13] = test system: RXF 393 renal
[14] = test system: SF-268 CNS
[15] = test system: SF-295 CNS
[16] = test system: SF-539 CNS
[17] = test system: UACC-257 melanoma
[18] = test system: M14 melanoma
[19] = test system: HOP-92 NSCLC

Measured: growth

O=C(CCC(C(=O)c1ccccc1)c1ccccc1)c1ccccc1 (centres undefined)
active: [5] 3.51%
inactive: [1] 78.6% | [2] 83.1% | [3] 76.8% | [4] 76.2% | [6] 61.9% | [7] 82.7% | [8] 79.7% | [9] 86.4% | [10] 18.7% | [11] 43.4% | [12] 77.9% | [13] 78% | [14] 85% | [15] 36.9% | [16] 99.9% | [17] 90.5% | [18] 52.2%

COc1ccc(Nc2cnc3cc(NS(=O)(=O)c4ccc(C)cc4)ccc3n2)cc1
inactive: [1] 86.5% | [2] 94% | [3] 79% | [4] 84.4% | [5] 36.1% | [6] 66.2% | [7] 97% | [8] 96.4% | [9] 102% | [10] 24.2% | [11] 74.1% | [12] 67.6% | [13] 100% | [14] 88.1% | [15] 75% | [16] 80.9% | [17] 73.3% | [18] 75.8%

COc1ccc(C2CC(c3cc(OC)c(OC)c(OC)c3)=NN2)cc1 (centres undefined)
inactive: [1] 86.6% | [2] 93.2% | [3] 98.1% | [4] 51.5% | [5] 53.3% | [6] 51.7% | [7] 92.1% | [8] 55.1% | [9] 91.5% | [10] 11.2% | [12] 86.8% | [13] 92.5% | [14] 74.2% | [15] 48.1% | [16] 78.7% | [17] 120% | [18] 92.6%

CCCCN1C(=O)CC(SC2CC(=O)N(CCCC)C2=O)C1=O (centres undefined)
inactive: [1] 97.9% | [2] 104% | [3] 106% | [4] 108% | [19] 97.8% | [6] 119% | [7] 112% | [8] 102% | [9] 103% | [10] 118% | [12] 108% | [13] 122% | [14] 101% | [15] 109% | [16] 105% | [17] 98.6% | [18] 113%

S=C1N(c2ccccc2)CN(C2CCCCC2)CN1c1ccccc1
active: [5] -29.7% | [17] 2.41%
inactive: [1] 100% | [2] 98.7% | [3] 99.9% | [4] 105% | [6] 45.5% | [7] 100% | [9] 107% | [10] 101% | [12] 98.2% | [13] 109% | [14] 118% | [16] 88.1% | [18] 100%

COc1ccc(N(C)c2ncnc3occ(C)c23)cc1
active: [1] 6.05% | [4] 2.75% | [5] -37.7% | [8] -62.4% | [9] -40.2% | [10] 1.42% | [12] -3.09% | [15] -8.16% | [16] -20.4% | [18] 0.316%
inactive: [2] 27.5% | [3] 34.6% | [6] 15% | [7] 17.8% | [13] 14.4% | [14] 18% | [17] 66.8%

COc1ccc(C(=O)c2cc3c(OC)c(OC)c(OC)cc3[nH]2)cc1
active: [10] 7.74%
inactive: [1] 32.3% | [2] 86.5% | [3] 77.8% | [4] 16.8% | [5] 25.4% | [6] 36.6% | [7] 73.2% | [8] 37.4% | [9] 81.8% | [12] 56.3% | [13] 72% | [14] 63.5% | [15] 143% | [16] 66.1% | [17] 87.8% | [18] 30.2%

O=C(CSc1nnc(-c2cccnc2SCc2ccccc2)o1)Nc1nc(Cl)cc(Cl)n1
inactive: [1] 102% | [2] 83.7% | [3] 90.6% | [4] 105% | [5] 83.1% | [6] 104% | [9] 107% | [10] 92.8% | [11] 94% | [12] 92% | [13] 105% | [14] 99.7% | [15] 96.8% | [16] 101% | [17] 113% | [18] 92%

COc1ccc(Cl)cc1Nc1nc(C(F)(F)F)ccc1C(=O)N/N=C/c1ccc(Cl)cc1
inactive: [1] 64.1% | [2] 52.1% | [3] 44.8% | [4] 26.9% | [19] 25.7% | [7] 13.6% | [8] 18% | [10] 28.6% | [12] 30.5% | [14] 37.2% | [15] 18.5% | [16] 34% | [17] 43.3% | [18] 57.3%
